A selection: hits, their analogues and other compounds. The true share with any hit is near 9.3%.
FLuc counter: inhibits or activates purified firefly luciferase, miR-21 counter-screen; purified FLuc, Km substrates, luminescence inhibition; Potency, µM (titrated, usually from 57.5 µM), inactives show at the highest dose activity change, negative = inhibition, usual class: inhibitors; 360,000 tested, 6.9% active;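 note: plate controls were vehicle for no effect and reference inhibitor for full effect; nearly all actives have a fitted effect of over 55% in size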
Target sequence (P08659 whole entry, looked up): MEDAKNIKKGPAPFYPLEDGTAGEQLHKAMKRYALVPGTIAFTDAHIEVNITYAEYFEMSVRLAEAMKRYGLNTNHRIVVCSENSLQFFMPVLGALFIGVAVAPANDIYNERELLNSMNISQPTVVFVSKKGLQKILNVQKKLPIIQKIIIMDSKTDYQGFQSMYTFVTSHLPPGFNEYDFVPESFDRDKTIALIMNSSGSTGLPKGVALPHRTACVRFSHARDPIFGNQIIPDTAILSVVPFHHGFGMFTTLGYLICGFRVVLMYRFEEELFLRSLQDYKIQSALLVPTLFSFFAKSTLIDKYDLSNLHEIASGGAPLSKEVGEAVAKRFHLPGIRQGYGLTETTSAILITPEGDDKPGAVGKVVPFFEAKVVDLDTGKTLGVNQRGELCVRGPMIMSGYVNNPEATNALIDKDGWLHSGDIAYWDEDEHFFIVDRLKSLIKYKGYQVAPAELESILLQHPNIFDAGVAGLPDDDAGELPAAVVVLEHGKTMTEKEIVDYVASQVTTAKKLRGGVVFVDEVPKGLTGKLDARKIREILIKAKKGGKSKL
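Purified P. pyralis luciferase, 10 nM final, with Km-level 10 uM D-luciferin and 10 uM ATP in 50 mM Tris acetate pH 7.5, 10 mM Mg acetate, 0.01% Tween-20, 0.05% BSA; 6-point qHTS titration about 60 µM downward; luminescence read.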
ELG1 repair inh: inhibitors of ELG1-dependent DNA repair in HEK293T cells. HEK293T ELG1-luciferase reporter, luminescence, 16 h; DNA damage induced by 5-fluorouridine. Potency, µM (doses to about 46.1 µM), for inactives: at the highest dose activity change, negative = inhibition, actives largely listed as inhibitors. 330,000 tested, 2.3% active. AID 504467; note: % is set by controls: 0 for no effect and ±100 for the full control effect; nearly all actives have a fitted effect of over 55% in size
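Overnight (16 hr) co-exposure of 2,000 cells/well to 5-fluorouridine and compound at 37 °C preceded detection. Luciferase was quantified via ONE-Glo luminescence; loss of signal denotes inhibition.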
Rab9 promoter act: activates the Rab9 promoter | 320,000 tested, 2.8% active | Huh7 Rab9 promoter-luciferase reporter, luminescence, 24 h | Potency, µM (top dose mostly 9.22 µM), for inactives: top-dose activation, negative = inhibition, usual class: activators; note: % of control where 0% means no effect; nearly all actives have a fitted effect of over 60% in size
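Quantitative HTS format; Huh7 Rab9-luciferase reporter cells (1500/well) receive compound 2 h post-plating, incubate 24 h at 37 °C, then get luciferase reagent for 10 min before luminescence reading.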
SMN2 splice enh: increases expression of the SMN2 splice variant | 210,000 tested, 2.8% active | AID 1458 | HEK293 SMN2-luciferase splicing reporter, luminescence, 30-36 h | Potency, µM (top dose mostly 46.1 µM), for the others: at the top dose activity change, positive = activation, actives largely listed as activators; note: % of control where 0% means no effect; nearly all actives have a fitted effect of over 55% in size
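qHTS luciferase splicing reporter: luminescence rises when SMN2 exon 7 is included in transfected HEK293 cells. Compound exposure lasted 30-36 h at 37C, with 4.5 mM final sodium butyrate as control, followed by a ONE-Glo read.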
NPC1 prom act: NPC1 promoter activation; Potency, µM (series often up to 9.22 µM), without a hit: at the highest dose activation, hits mostly activators; AID 485313; 320,000 tested, 2.4% active; Huh7 NPC1 promoter luciferase reporter, 24 h; note: % of control where 0% means no effect; nearly all actives have a fitted effect of over 60% in size
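Luciferase expression driven by the NPC1 promoter was measured in stably transfected Huh7 cells after a 24 h compound incubation, using a luciferase reagent and a luminescence read.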
ELG1 genotox: inducers of genotoxicity in HEK293T ELG1-luciferase cells. HEK293T ELG1-luciferase reporter, luminescence, 16 h. Potency, µM (series often up to 46 µM), for the others: top-dose activity change, positive = activation, most hits filed as activators. 330,000 tested, 1.3% active; note: % of control where 0% means no effect; nearly all actives have a fitted effect of over 60% in size
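Quantitative HTS format in 1536-well plates. HEK293T ELG1-luciferase reporter cells receive test compound and are incubated 16 hr at 37 °C, 5% CO2; ONE-Glo added, 30 min room temperature, then luminescence read.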
An asterisk follows results filed as active; [ ] = remark or other dose. Calls come from the whole dose curve; as a rule, active = well fitted curve in the direction sought with a large enough effect; inconclusive = small, poorly fitted or top-dose-only effect, or another doubt; inactive = no such curve, though single readings can be large; an effect the other way counts as inactive or inconclusive. Potency is the fitted concentration of half-maximal effect.

COC(=O)c1ccc(S(=O)(=O)N2CCC(O)CC2)n1C was read as FLuc counter -0.9%, ELG1 repair inh inconclusive, Rab9 promoter act -2.5%, NPC1 prom act -5.9% and ELG1 genotox -0.8%.
Screening N=C(N)SCc1ccc(Cl)cc1Cl returned FLuc counter -2.8%, ELG1 repair inh 10.3µM*, Rab9 promoter act -18.6%, SMN2 splice enh 11.1%, NPC1 prom act -5.4% and ELG1 genotox -2.4%.
For O=C(NCC1CCN(Cc2ccccc2Cl)CC1)c1cc2ccc3cccnc3c2[nH]1 the results were FLuc counter -14.0%.
`COc1ccc(-c2nn(-c3ccccc3)cc2/C=C(\C#N)S(=O)(=O)c2ccccc2)cc1OC` gave FLuc counter -2.3%, ELG1 repair inh -23.3%, Rab9 promoter act 1.3%, SMN2 splice enh 2.1%, NPC1 prom act 2.5% and ELG1 genotox 1.7%.
Screening Cc1cccc(NC(=S)Nc2ccccn2)c1 returned FLuc counter inconclusive, ELG1 repair inh inconclusive, Rab9 promoter act inconclusive, NPC1 prom act 22.2% and ELG1 genotox 12.5%.
`CN(C)N1C(N)=C(C#N)C(c2cccnc2)C2=C1CC(C)(C)CC2=O` (centres undefined) gave FLuc counter 0.7%, ELG1 repair inh -2.2%, Rab9 promoter act 3.5%, SMN2 splice enh -9.0%, NPC1 prom act -7.6% and ELG1 genotox -0.1%.
Screening Fc1cccc(F)c1-c1nc(-c2ccncc2)no1 returned FLuc counter 16.9µM*, ELG1 repair inh inconclusive, Rab9 promoter act 2µM*, NPC1 prom act inconclusive and ELG1 genotox inconclusive.
Screening COC(=O)Nc1nnc(-c2ccc(OC)cc2)s1 returned FLuc counter 8.49µM*, ELG1 repair inh inconclusive, Rab9 promoter act 2.82µM*, NPC1 prom act 2.51µM* and ELG1 genotox 16.4µM*.
Cn1ncc(Br)c1C(=O)NC1CCCCCCC1 was read as FLuc counter -6.7%, ELG1 repair inh -20.9%, Rab9 promoter act 2.0%, NPC1 prom act -1.1% and ELG1 genotox -4.3%.
`CC(C)=CC(=O)Nc1ccc(OCc2ccccc2)cc1` gave FLuc counter 13.5µM*, ELG1 repair inh inconclusive, Rab9 promoter act inconclusive, SMN2 splice enh 17.2%, NPC1 prom act inconclusive and ELG1 genotox inconclusive.
`CCc1ccc(CNC(=O)c2ccc(OC)c(OC3CCN(C(C)C)CC3)c2)nc1` gave FLuc counter 2.3%, ELG1 repair inh -4.3%, Rab9 promoter act -2.4%, NPC1 prom act 3.4% and ELG1 genotox 2.0%.
Screening O=C(/C=C/c1ccc(Cl)c([N+](=O)[O-])c1)Nc1cccc(NC(=O)c2ccco2)c1 returned FLuc counter inconclusive, ELG1 repair inh inconclusive, Rab9 promoter act -2.8%, SMN2 splice enh 25.3%, NPC1 prom act -31.3% and ELG1 genotox -1.8%.
COc1cccc2cc(C(=O)CS(=O)(=O)c3ccc(C)cc3)c(=O)oc12 was read as FLuc counter inconclusive, ELG1 repair inh 25.7%, Rab9 promoter act 0.7%, NPC1 prom act -4.5% and ELG1 genotox 5.0%.
`Cc1cccc(OCC(=O)NNC(=O)CSc2ncc(C#N)c(N)n2)c1` gave FLuc counter -1.7%, ELG1 repair inh 2.5%, Rab9 promoter act 7.5%, SMN2 splice enh -11.7%, NPC1 prom act 1.0% and ELG1 genotox 1.8%.
`COc1cccc(C(=O)COc2ccc(NC(=O)c3ccccc3)cc2)c1` gave FLuc counter 3.38µM*, ELG1 repair inh -16.1%, Rab9 promoter act -1.2%, NPC1 prom act 1.4% and ELG1 genotox -1.4%.
Screening Cc1ccc(C(=O)Oc2oc(-c3ccco3)nc2C=Nc2ccc(Cl)cc2)cc1 returned FLuc counter 4.78µM*, ELG1 repair inh inconclusive, Rab9 promoter act 3.16µM*, SMN2 splice enh 14.1µM*, NPC1 prom act 1.78µM* and ELG1 genotox inconclusive.
For Nc1ccc2nc(CCCO)[nH]c2c1 the results were FLuc counter 0.9%, ELG1 repair inh -5.5%, Rab9 promoter act -5.8%, NPC1 prom act -5.0% and ELG1 genotox 2.8%.
`COC(=O)c1ccccc1NC(=O)COC(=O)c1ccccc1N=Nc1ccc(N(C)C)cc1` gave FLuc counter 12µM*, ELG1 repair inh inconclusive, Rab9 promoter act 17.0%, SMN2 splice enh inconclusive, NPC1 prom act 2.0% and ELG1 genotox 0.9%.
`COc1cc(/C=C2\SC(=S)N(NC(=O)c3ccc(O)cc3)C2=O)ccc1O` gave FLuc counter 3.01µM*, ELG1 repair inh inconclusive, Rab9 promoter act 2.9%, NPC1 prom act 3.0% and ELG1 genotox 10.0%.
Cc1cccnc1NC(=O)c1sc2ccccc2c1Cl was read as FLuc counter 2.69µM*, ELG1 repair inh inconclusive, Rab9 promoter act 2.51µM*, NPC1 prom act 1.41µM* and ELG1 genotox 3.66µM*.
O=C(CSc1nnc(NC(=O)c2c(F)cccc2F)s1)NC1CCCC1 was read as FLuc counter 0.6%, ELG1 repair inh 8.8%, Rab9 promoter act 10.5%, NPC1 prom act -0.2% and ELG1 genotox 7.8%.
O=S(=O)(CC(O)COc1ccc(Br)cc1)c1ccccc1 (centres undefined) was read as FLuc counter -2.9%, ELG1 repair inh -4.6%, Rab9 promoter act -4.0%, NPC1 prom act -5.5% and ELG1 genotox 0.0%.
Screening COc1ccc(NC(=O)Nc2cc(C)ccc2F)cc1 returned FLuc counter 12µM*, ELG1 repair inh inconclusive, Rab9 promoter act 2.82µM*, SMN2 splice enh inconclusive, NPC1 prom act 3.55µM* and ELG1 genotox 23.1µM*.
`Cc1cc(C)cc(CC2CC(=O)N(c3nc(C)cc(C)n3)C2=O)c1` (centres undefined) gave FLuc counter 21.3µM*, ELG1 repair inh inconclusive, Rab9 promoter act inconclusive, SMN2 splice enh -1.4%, NPC1 prom act 29.4% and ELG1 genotox 14.8%.
Screening CCOc1ccc(-c2cc(C(=O)N3CCN(c4cc(Cl)ccc4C)CC3)c3ccccc3n2)cc1 returned FLuc counter 9.53µM*.
Cc1ccc(S(=O)(=O)n2c(N)nc3ccccc32)cc1 was read as FLuc counter 0.1%, ELG1 repair inh 7.0%, Rab9 promoter act -5.6%, NPC1 prom act -1.1% and ELG1 genotox -0.2%.
Screening NC(=O)[C@H]1CC2(CC(c3cccc(NC(=O)[C@H]4CCC(=O)N4)c3)=NO2)CN1C(=O)c1ccccc1 (some centres undefined) returned FLuc counter -18.1%, ELG1 repair inh inconclusive, Rab9 promoter act -5.2%, NPC1 prom act -2.6% and ELG1 genotox 2.4%.
